In the library only some 27% were active in any assay of this set; here they are far more common.
CYP2C9 inhib – inhibitors of human CYP2C9; actives 20% (n = 96,000); AID 777; P11712; inhibition, % at 5 µM; CYP2C9 Supersomes, luciferin-H conversion, luminescence;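 active = blocking of liver enzyme CYP2C9 beyond about 50% at 5 µM, limit read from the data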
CYP2C19 inhib – inhibitors of human CYP2C19; P33261; CYP2C19 Supersomes, luciferin-H EGE luminescence, 30 min; inhibition, % at 5 µM; actives 21% (n = 96,000); AID 778;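 active = CYP2C19 inhibition above a set limit at 5 µM in the primary screen, cut at about 50% in these data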
Cav3 T inh – inhibitors of human Cav3.2 T-type calcium channel; O95180; Cav3.2-expressing cells, Fluo-4 calcium fluorescence FDSS; stronger effect = lower value; B-score at 10 µM; actives 4% (n = 100,000); AID 449739;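 active = single-dose well whose peak fluorescence ratio is a statistical outlier from its plate by either plate-standardised score or position-corrected B-score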
Target sequence (O95180 whole entry, looked up): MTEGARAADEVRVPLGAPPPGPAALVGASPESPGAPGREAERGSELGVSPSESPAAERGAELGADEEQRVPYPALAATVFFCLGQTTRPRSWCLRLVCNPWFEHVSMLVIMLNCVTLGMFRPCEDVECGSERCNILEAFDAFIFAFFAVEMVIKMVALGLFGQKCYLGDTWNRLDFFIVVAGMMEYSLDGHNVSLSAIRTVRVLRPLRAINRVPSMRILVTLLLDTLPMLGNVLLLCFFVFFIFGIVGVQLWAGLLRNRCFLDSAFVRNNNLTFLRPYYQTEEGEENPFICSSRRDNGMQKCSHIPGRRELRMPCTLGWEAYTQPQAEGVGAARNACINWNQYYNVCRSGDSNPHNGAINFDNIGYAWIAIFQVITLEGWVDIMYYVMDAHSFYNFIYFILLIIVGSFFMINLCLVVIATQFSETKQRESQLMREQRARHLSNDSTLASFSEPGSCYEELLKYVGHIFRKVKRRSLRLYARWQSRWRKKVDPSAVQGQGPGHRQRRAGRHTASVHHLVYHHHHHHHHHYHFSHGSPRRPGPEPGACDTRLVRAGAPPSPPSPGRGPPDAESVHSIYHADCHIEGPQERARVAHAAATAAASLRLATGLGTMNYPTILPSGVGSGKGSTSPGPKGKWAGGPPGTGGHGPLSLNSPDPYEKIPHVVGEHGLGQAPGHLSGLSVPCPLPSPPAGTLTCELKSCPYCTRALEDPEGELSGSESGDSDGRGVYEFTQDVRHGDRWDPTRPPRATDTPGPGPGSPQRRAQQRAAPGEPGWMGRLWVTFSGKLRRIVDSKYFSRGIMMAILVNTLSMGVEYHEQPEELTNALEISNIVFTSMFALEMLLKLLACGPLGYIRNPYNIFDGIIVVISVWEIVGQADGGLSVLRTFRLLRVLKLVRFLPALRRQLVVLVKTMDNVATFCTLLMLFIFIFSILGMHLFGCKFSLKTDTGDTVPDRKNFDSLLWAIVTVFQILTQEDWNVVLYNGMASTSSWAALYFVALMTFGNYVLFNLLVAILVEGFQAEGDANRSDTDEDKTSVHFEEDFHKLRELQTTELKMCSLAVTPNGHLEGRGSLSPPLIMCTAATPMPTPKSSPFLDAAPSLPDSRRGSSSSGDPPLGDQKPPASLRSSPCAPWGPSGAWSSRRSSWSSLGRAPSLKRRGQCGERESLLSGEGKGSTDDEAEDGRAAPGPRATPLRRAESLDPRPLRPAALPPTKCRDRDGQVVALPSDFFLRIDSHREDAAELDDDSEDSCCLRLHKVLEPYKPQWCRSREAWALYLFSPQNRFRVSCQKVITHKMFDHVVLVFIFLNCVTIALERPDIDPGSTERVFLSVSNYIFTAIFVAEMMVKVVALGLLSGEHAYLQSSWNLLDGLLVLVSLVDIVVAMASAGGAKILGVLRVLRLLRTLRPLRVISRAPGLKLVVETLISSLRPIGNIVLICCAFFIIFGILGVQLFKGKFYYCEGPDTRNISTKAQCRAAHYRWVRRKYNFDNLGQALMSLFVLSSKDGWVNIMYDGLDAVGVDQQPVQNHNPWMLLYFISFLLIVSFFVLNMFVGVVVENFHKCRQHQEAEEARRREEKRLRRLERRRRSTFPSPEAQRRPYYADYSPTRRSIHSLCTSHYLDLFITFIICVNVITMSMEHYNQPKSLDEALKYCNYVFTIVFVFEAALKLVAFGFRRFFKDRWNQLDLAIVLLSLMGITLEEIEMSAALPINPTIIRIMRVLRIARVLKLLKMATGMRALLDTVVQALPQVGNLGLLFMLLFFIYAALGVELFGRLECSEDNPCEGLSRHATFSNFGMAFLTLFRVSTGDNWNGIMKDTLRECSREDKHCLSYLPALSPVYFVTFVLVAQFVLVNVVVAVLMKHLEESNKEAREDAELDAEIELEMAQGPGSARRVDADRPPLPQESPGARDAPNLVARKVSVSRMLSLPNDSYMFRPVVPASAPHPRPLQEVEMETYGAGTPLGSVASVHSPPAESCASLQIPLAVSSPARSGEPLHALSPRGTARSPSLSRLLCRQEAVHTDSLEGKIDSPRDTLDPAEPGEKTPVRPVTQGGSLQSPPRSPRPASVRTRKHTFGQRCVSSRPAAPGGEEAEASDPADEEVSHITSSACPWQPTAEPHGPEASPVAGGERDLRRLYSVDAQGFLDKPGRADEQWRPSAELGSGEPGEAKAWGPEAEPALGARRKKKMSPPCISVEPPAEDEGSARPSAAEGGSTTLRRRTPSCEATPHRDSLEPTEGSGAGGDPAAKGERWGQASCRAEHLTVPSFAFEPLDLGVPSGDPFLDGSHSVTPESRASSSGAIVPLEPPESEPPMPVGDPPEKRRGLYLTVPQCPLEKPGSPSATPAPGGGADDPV
CYP2C9 act – activators of human CYP2C9. P11712. recombinant CYP2C9, luciferin-H conversion, luminescence; stronger effect = higher value; factor 1 = untreated enzyme, 0 = blocked. activation factor at 5 µM. actives 1.4% (n = 96,000);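 active = activation factor of 2 or more for CYP2C9 at a 5 µM dose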
CYP2C19 act – increases human CYP2C19 enzyme activity; P33261; recombinant CYP2C19, luciferin-H EGE luminescence; stronger effect = higher value; 0 = fully inhibited enzyme, 1 = untreated enzyme; activation factor at 5 µM; 96,000 tested, under 10 active;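 active = activation factor of at least 2 at 5 µM in the primary screen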
Large screens that a line does not name were inactive.

CN(C)c1ccc(-c2cc([C@H]3[C@@H]4C=CCC[C@@]4(C)C(=O)N3Cc3ccccc3)ccc2F)cc1	none (no result: CYP2C9 inhib, CYP2C19 inhib, CYP2C9 act, CYP2C19 act)
Cc1ccc(NC(=O)Nc2ccccc2C(=O)NCc2ccccc2)cc1	none
COc1ccc(-c2nnc(SCC(=O)N3CCCC(C)C3)o2)c(OC)c1 (centres undefined)	CYP2C19 inhib 71
COc1ccccc1NC(=O)c1ccc(-n2cccn2)nc1	CYP2C9 act 2
COc1ccc(C(=O)CC(c2ccccc2)C2C(=O)CCCC2=O)cc1 (centres undefined)	CYP2C9 inhib 93, CYP2C19 inhib 69
COc1ccc(-c2noc(-c3ccccc3C(=O)Nc3cccc(OC)c3)n2)cc1	none
Cc1ccc(NC(=O)c2cc(N3C(=O)C4CC=CCC4C3=O)ccc2N2CCOCC2)cc1Cl (centres undefined)	none
Cc1nn(C(C)(C)C)c(OC(=O)c2ccc3c(c2)OCO3)c1Sc1ccccc1	Cav3 T inh -4.85
Cc1onc(-c2ccccc2Cl)c1C(=O)Nc1ccccc1C(=O)NC(C)C	CYP2C9 inhib 79
CC(C)NC(=O)C1(O)c2ccccc2NC(=O)N1c1ccc(Cl)c(Cl)c1 (centres undefined)	none
CC1CCc2nn(CC(=O)NCc3ccc(F)cc3)cc2C1 (centres undefined)	CYP2C19 inhib 90
O=C(COC(=O)c1ccccn1)Nc1cc(Cl)ccc1Cl	none
CCOP(=O)(O)c1ccccc1OCCCCCOc1ccccc1P(=O)(O)OCC	none
Cc1nc(NC(=O)c2cc3c(C)nn(-c4ccccc4)c3s2)sc1C(=O)Nc1ccccc1	CYP2C9 inhib 58.7 (no result: Cav3 T inh)
CC(CCc1ccccc1)NC(=O)C1CCCN(C(=O)c2cc3sccc3n2C)C1 (centres undefined)	none
O=C(NCC(c1cccnc1)N1CCN(c2ccccc2F)CC1)c1ccco1 (centres undefined)	none
CCOC(=O)COc1c(OC)cc(Cl)cc1C1Nc2ccccc2C(=O)N1c1ccc(F)cc1 (centres undefined)	CYP2C9 inhib 90, CYP2C19 inhib 67
O=C(Nn1c(O)c(C=C2N=c3ccccc3=N2)sc1=S)c1cccc(Cl)c1	none
CC1CCc2c(sc(NC(=O)CN3CCN(C(=O)c4ccco4)CC3)c2C#N)C1 (centres undefined)	none
COc1ccc(CCC(C)NC2C3CC4CC(C3)CC2C4)cc1 (centres undefined)	none (no result: Cav3 T inh)
Cc1onc(-c2ccccc2Cl)c1C(=O)Nc1ccccc1C(N)=O	CYP2C19 inhib 56
CCOC(=O)c1c(N)nn(C(=O)C(C)C)c1-c1ccccc1	CYP2C19 inhib 69.1
O=C(NCCCn1ccnc1)C(Cc1ccc([N+](=O)[O-])cc1)N1C(=O)c2ccccc2C1=O (centres undefined)	none (no result: CYP2C9 inhib, CYP2C19 inhib, CYP2C9 act, CYP2C19 act)
Cn1c(SCC(=O)NC(C)(C)C)nnc1-c1ccc(C(C)(C)C)cc1	CYP2C9 inhib 53
O=C(CCCn1c(=S)[nH]c2ccccc2c1=O)N1CCN(c2cccc(Cl)c2)CC1	none
COc1cccc(Nc2nc(-c3ccc(O)cc3)cs2)c1	CYP2C9 inhib 82
CSc1ccc(S(=O)(=O)N2CCN(Cc3ccc4c(c3)OCO4)CC2)cc1	none
CCOC(=O)c1c(OCC)[nH]c2c1cc(O)c1ccccc12	none
O=C1CC(N2CCC(Cc3ccccc3)CC2)C(=O)N1CCc1ccccc1 (centres undefined)	none
CCOC(=O)c1nnn(-c2nn3nnnc3c3ccccc23)c1C	CYP2C9 inhib 55.2
O=C(OC(C(=O)NCC1CCCO1)c1ccc(F)cc1)c1ccco1 (centres undefined)	none
CCOc1ccc(CN(C(=O)c2oc3ccccc3c2C)C2CCS(=O)(=O)C2)cc1 (centres undefined)	none
C=C1CN(Cc2ccccc2)S(=O)(=O)c2ccccc21	none (no result: CYP2C9 inhib, CYP2C19 inhib, CYP2C9 act, CYP2C19 act)
CC(C)CNC(=O)CSc1nc(-c2cccs2)cc(C(F)(F)F)n1	none (no result: CYP2C9 inhib, CYP2C19 inhib, CYP2C9 act, CYP2C19 act)
C=CCc1ccccc1OCC(=O)OCCNC(=O)c1cccnc1	none
Cc1cccc(NC(=O)c2ccc(COc3ccc(Cl)cc3Cl)o2)n1	CYP2C9 inhib 56
COc1ccc(NC(=O)c2ccc(CN3CCN(c4ccccc4)CC3)cc2)cc1	none
O=C1c2ccccc2NC(c2ccc(Cl)cc2Cl)N1Cc1ccccc1 (centres undefined)	Cav3 T inh -5.3
CCCNC(=O)NC(=O)CSc1nc2ccccc2n1CC(C)C	CYP2C9 inhib 53, CYP2C19 inhib 88
COc1cccc(-n2nnc3c(=O)n(CC(=O)N4CCC(Cc5ccccc5)CC4)cnc32)c1	none
Cc1ccc(N2CC(C(=O)N3CCN(c4ccccc4)CC3)CC2=O)cc1 (centres undefined)	none
NC(=O)CC(NC(=O)Cc1cccc2ccccc12)c1ccc(NC2CCCCCCC2)c([N+](=O)[O-])c1 (centres undefined)	none (no result: CYP2C9 inhib, CYP2C19 inhib, CYP2C9 act, CYP2C19 act)
Cn1c(SCC(=O)c2ccccc2)nnc1-c1ccc(O)cc1	CYP2C19 inhib 93
COc1ccc(NC(=O)CCCCn2c(=O)[nH]c3ccccc3c2=O)cc1	CYP2C9 inhib 66
NC(=O)c1sc2nc3c(c(-c4cccs4)c2c1N)CCCCC3	none
COc1ccc(C2/C=C\CN(C(=O)c3ccccc3)[C@H](Cc3ccccc3)C(=O)N2Cc2ccc(F)cc2)cc1 (some centres undefined)	none (no result: CYP2C9 inhib, CYP2C19 inhib, CYP2C9 act, CYP2C19 act)
O=S(=O)(Cc1ccccc1Cl)N1CCN(Cc2ccc3c(c2)OCO3)CC1	CYP2C19 inhib 93.6
O=C(NC(=S)NNC(=O)c1ccccc1[N+](=O)[O-])c1ccccc1	Cav3 T inh -8.4 (no result: CYP2C9 inhib, CYP2C19 inhib, CYP2C9 act, CYP2C19 act)
Cc1ccc(C(C)NC(=O)/C(C#N)=C\c2c(C)[nH]c3ccccc23)cc1 (centres undefined)	CYP2C9 act 2.1
Cc1cc2c(c(=O)n1Cc1cccnc1)C(Cc1ccccc1)C(C#N)=C(N)O2 (centres undefined)	CYP2C9 inhib 68, CYP2C19 inhib 74
CCN(CC)C(=O)CSc1nnc(-c2ccccn2)n1-c1ccc(C)c(C)c1	none
NC(=O)c1ccc(-n2nnnc2SCc2ccccc2)cc1	CYP2C19 inhib 87
Cc1ccc(-n2c(SCC(=O)OC(C)C)nnc2-c2ccncc2)cc1	none (no result: CYP2C9 inhib, CYP2C19 inhib, CYP2C9 act, CYP2C19 act)
Cc1ccc(C)c(NC(=S)N(CCc2nc3cc(C)c(C)cc3[nH]2)Cc2cccnc2)c1	CYP2C9 inhib 74
N#CC1=C(N)OC2=C(CC/C2=C\c2ccccc2)C1c1ccccc1 (centres undefined)	CYP2C9 inhib 70.0 (no result: Cav3 T inh)
CCOC(=O)C1=C(C)NC(=O)NC1C1CC=CCC1 (centres undefined)	CYP2C19 inhib 51.7
Cc1cccn2c(=O)c(C=O)c(N3CCCCCC3)nc12	none
Cc1ccc(CNC(=O)CS(=O)CC(=O)O)cc1 (centres undefined)	none
Cc1ccc(CNc2oc(-c3ccco3)nc2S(=O)(=O)c2ccccc2)cc1	Cav3 T inh -4.73 (no result: CYP2C9 inhib, CYP2C19 inhib, CYP2C9 act, CYP2C19 act)
Cc1cc(C)n(-c2ccc(C(=O)NC(C)C)cc2)n1	none
CCc1nnc(NC(=O)CSc2nnc(C3CCCCC3)n2-c2cccc(Cl)c2)s1	Cav3 T inh -4.3 (no result: CYP2C9 inhib, CYP2C19 inhib, CYP2C9 act, CYP2C19 act)
N#CCc1c(C#N)c(N)nc(N2CCOCC2)c1C#N	none (no result: CYP2C9 inhib, CYP2C19 inhib, CYP2C9 act, CYP2C19 act)
CCOc1ccc2nc(SCC(=O)Nc3ccc4c(c3)OCCO4)[nH]c2c1	CYP2C9 inhib 90.9, CYP2C19 inhib 60.6
Clc1ccc(CSc2ncccn2)cc1	none

Assay outcomes deposited in PubChem BioAssay by several laboratories.
